Active and inactive are the calls of the source. The calls were made as follows: active = hit-call score of the fitted dose curve at least 0.9, where 1 is the maximum; inactive = score below 0.9.

The target in the experiment is Hypoxia-inducible factor 1-alpha (Homo sapiens) (UniProt Q16665). The experiment can be described thus: ATG_HIF1a_CIS: Attagene CIS-FACTORIAL HepG2 Assay for human Hypoxia Inducible Factor 1 (HIF1A) (AID 2282951). The following applies: HepG2 Attagene cis-factorial HIF1a reporter transcription; actives raise or lower the signal. Here is the method: ATG_CIS is a cell-based, multiplexed-readout assay that uses HepG2, a human liver cell line, with measurements taken at 24 hours after chemical dosing in a 24-well plate.ATG_HIF1a_CIS is one of 52 assay component(s) measured or calculated from the ATG_CIS assay. It is designed to make measurements of mRNA induction, a form of inducible reporter, as detected with fluorescence intensity signals by Reverse transcription polymerase chain reaction (RT-PCR) and Capillary electrophoresis technology.Data from the assay component ATG_HIF1a_CIS was analyzed into 1 assay endpoint. This assay endpoint, ATG_HIF1a_CIS, was analyzed with bidirectional fitting relative to DMSO as the negative control and baseline of activity. Using a type of inducible reporter, measures of mRNA for gain or loss-of-signal activity can be used to understand the reporter gene at the transcription factor-level as they relate to the gene HIF1A. Furthermore, this assay endpoint can be referred to as a primary readout, because this assay has produced multiple assay endpoints where this one serves a reporter gene function. To generalize the intended target to other relatable targets, this assay endpoint is annotated to the dna binding intended target family, where the subfamily is basic helix-loop-helix protein.
Sequence of Hypoxia-inducible factor 1-alpha (Homo sapiens) (Q16665 whole entry, looked up): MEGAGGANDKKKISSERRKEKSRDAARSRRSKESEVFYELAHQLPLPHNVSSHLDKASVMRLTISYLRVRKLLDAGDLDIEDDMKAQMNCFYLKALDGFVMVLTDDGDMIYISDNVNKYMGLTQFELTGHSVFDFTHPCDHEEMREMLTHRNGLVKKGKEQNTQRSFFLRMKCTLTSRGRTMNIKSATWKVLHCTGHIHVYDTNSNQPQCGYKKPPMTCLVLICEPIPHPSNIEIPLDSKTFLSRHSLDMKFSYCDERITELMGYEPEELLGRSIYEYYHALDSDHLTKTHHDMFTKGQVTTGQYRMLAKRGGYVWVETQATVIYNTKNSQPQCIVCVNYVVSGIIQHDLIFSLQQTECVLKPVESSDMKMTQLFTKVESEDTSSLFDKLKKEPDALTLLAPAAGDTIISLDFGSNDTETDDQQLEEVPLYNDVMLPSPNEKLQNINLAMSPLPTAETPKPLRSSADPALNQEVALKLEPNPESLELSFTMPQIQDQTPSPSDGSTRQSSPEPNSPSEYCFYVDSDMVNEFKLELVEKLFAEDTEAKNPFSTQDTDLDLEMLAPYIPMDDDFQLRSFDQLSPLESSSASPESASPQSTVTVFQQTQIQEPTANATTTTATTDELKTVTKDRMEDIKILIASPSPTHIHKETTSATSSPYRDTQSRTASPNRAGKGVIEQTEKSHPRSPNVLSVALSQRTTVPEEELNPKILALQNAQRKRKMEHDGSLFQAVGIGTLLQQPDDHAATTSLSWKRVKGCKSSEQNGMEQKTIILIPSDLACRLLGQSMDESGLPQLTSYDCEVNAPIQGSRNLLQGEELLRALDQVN
Human liver HepG2 cells are transiently transfected with multiple reporter transcription units (MRTUs) in 6-well plates using FuGene 6 reagent (Roche; 3 ml FuGene/1 mg DNA). The MRTU constructs are regulated by a cis-regulating element (promoter). […] A major difference between the CIS and TRANS system is that in CIS activities of endogenous TFs are measured, whereas the TRANS assay evaluates changes in activities of exogenous, chimeric NR-Gal4 proteins. […] At the end of 24 hour incubation, total RNA was isolated using TriZol reagent (Invitrogen). The isolated RNA is then reverse-transcribed using oligo(dT) primer and Mo-MLV reverse transcriptase (Invitrogen) with DNAse I (Ambion) treatment for 30 min. The one-tenth of the produced cDNA was amplified by PCR using Taq DNA polymerase (Invitrogen) and two reporter sequence-specific primers. The PCR products were fluorescently labeled by primer extension with 6-arboxyfluorescein (6-FAM) 5'-labeled reporter sequence-specific primer (2 min at 95 C, 20 s at 68 C and 10 min at 72 C) and these products were digested with 5U of HpaI (New England Biolabs) for 2h at 37 C. The fragments were purified using Qiaquick PCR columns (Qiagen), analyzed on an ABI 3130xL genetic analyzer (Applied Biosystems) with peak positions identified by using a set of X-rhodamine (ROX)-labeled MapMarker1000 molecular weight standards (BioVentures). The raw capillary electrophoresis data was processed using Attagraph software (Attagene).
Turning to `NNC(=O)OCc1ccccc1`, the outcome was inactive.
Then `CC1=CC(C)C(C=O)C(C)C1` (stereo not given) (tested in a mixture with another compound), with “inactive”.
In the case of `CCOC(=O)CC(C)C` it was “inactive”; in that of `CC(=O)c1ccc(O)cc1`, “inactive”.
Consider `CCCCN(CCCC)CCCCCCN(CCCC)CCCC`, for which the call was inactive.
Then `CC1COC(=O)O1` (stereo not given), with “inactive”; and `CCC(=O)OC/C=C(\C)CCC=C(C)C`, with “inactive”; and `S=c1[nH][nH]c(=S)s1`, with “inactive”.
Then `CCCCCCCCOS(=O)(=O)O`, with “inactive”; and `NC(=O)c1c(Cl)cccc1Cl`, with “inactive”; and `Brc1cc(Br)cc(Br)c1`, with “inactive”.
With `CCCCCCCCCO`, the result was inactive.
In the case of `Cc1cc(O)c2c(c1)C(=O)c1cc(O)cc(O)c1C2=O` it was “inactive”; in that of `CCCCC1CCCCC(=O)O1` (stereo not given), “inactive”; in that of `Cc1cccc(O)c1`, “inactive”.
In the case of `C=CC(C)CCCC(C)(C)O` (stereo not given) it was “inactive”; in that of `COC(=O)c1cccc(C(=O)OC)c1`, “inactive”.
Then `c1ccc2scnc2c1`, with “inactive”; and `OCC=Cc1ccccc1`, with “inactive”; and `CCCCCCC(O)CCOC(C)=O` (stereo not given), with “inactive”.
Regarding `CCCCOCCOC(=O)c1ccccc1C(=O)OCCOCCCC`, the call was inactive.
Then `CCOCC(C)O` (stereo not given), with “inactive”.
In the case of `CCO[Si](CC)(OCC)OCC` it was “inactive”; in that of `COc1ccc(N)c(C)c1`, “inactive”; in that of `[Na+]`, “inactive”.
In the case of `C1COCO1` it was “inactive”; in that of `C=C(C)C(=O)OCCC[Si](OC)(OC)OC`, “inactive”.
As for `CCNC(=S)NCC`, the molecule was called inactive.
Then `CC(=O)CCC(=O)O`, with “inactive”.
Then `CC(=O)OC/C=C(C)/C=C/C=C(C)/C=C/C1=C(C)CCCC1(C)C`, with “inactive”; and `Cc1ccc(C(C)(C)O)cc1`, with “inactive”.
In the case of `CC(=O)Nc1cc(S(=O)(=O)O)cc2cc(S(=O)(=O)O)c(N=Nc3ccccc3)c(O)c12` it was “inactive”; in that of `CCCCN(CCO)CCO`, “inactive”; in that of `FC(F)(F)c1ccc(Cl)c(Cl)c1`, “inactive”.
With `CCO[Si](CCC#N)(OCC)OCC`, the molecule was classed as inactive.
In the case of `CC(C)(O)C(=O)c1ccc(OCCO)cc1` it was “inactive”; in that of `C=C(C)CCCC(C)CCO` (stereo not given), “inactive”; in that of `Cc1ccccc1S`, “inactive”.
With `C=CC(=O)OCCCCCC`, the molecule was called inactive.
In the case of `CCCCCCCCCCCCS` it was “inactive”.

The record behind these values is PubChem BioAssay (EPA / NIEHS).
